Laboratory results reported in PubChem BioAssay (NCATS).
Inconclusive results are not listed. Entries that show only a call come without a potency. Calls of active or inactive are those of the source. The call rests on the fitted dose curve; in most records, active means well fitted inhibition curve with a large enough effect; inconclusive means small, poorly fitted or top-dose-only effect; inactive means flat fitted curve, though single readings scatter.

Tests used:
Experiment in all cases: qHTS profiling for inhibitors of Plasmodium falciparum proliferation (AID 504749); further: nearly all actives have a fitted effect of over 60% in size
Conditions in all cases: P. falciparum in erythrocytes, SYBR Green DNA, 72 h; series mostly up to 28.7 µM
CP203 = tested on: CP203
Outline: (§1)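 P. falciparum-infected erythrocytes (0.3% parasitemia, 2.5% hematocrit final) were exposed to compounds for 72 h at 37 C in 5% CO2, then lysed with SYBR Green buffer overnight at room temperature; parasite DNA fluorescence was normalized to artemisinin and DMSO controls.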

CP250 = tested on: CP250
Outline: as §1

CP262 = tested on: CP262
Outline: as §1

CP266 = tested on: CP266
Outline: as §1

CP269 = tested on: CP269
Outline: as §1

CP297 = tested on: CP297
Outline: as §1

CP211 = tested on: CP211
Outline: as §1

CP237 = tested on: CP237
Outline: as §1

CP252 = tested on: CP252
Outline: as §1

CP260 = tested on: CP260
Outline: as §1

CP286 = tested on: CP286
Outline: as §1

CP217 = tested on: CP217
Outline: as §1

CP238 = tested on: CP238
Outline: as §1

CP247 = tested on: CP247
Outline: as §1

CP256 = tested on: CP256
Outline: as §1

CP268 = tested on: CP268
Outline: as §1

CP291 = tested on: CP291
Outline: as §1

CP305 = tested on: CP305
Outline: as §1

CP215 = tested on: CP215
Outline: as §1

CP265 = tested on: CP265
Outline: as §1
Potency means the concentration at half of the fitted maximal effect.

SMILES	Potency (CP203)	Potency (CP250)	Potency (CP262)	outcome (CP266)	Potency (CP269)	Potency (CP297)	Potency (CP211)	Potency (CP237)	Potency (CP252)	Potency (CP260)	Potency (CP286)	Potency (CP217)	Potency (CP238)	Potency (CP247)	Potency (CP256)	Potency (CP268)	Potency (CP291)	Potency (CP305)	Potency (CP215)	Potency (CP265)
Cc1ccccc1C(OCCN(C)C)c1ccccc1 (stereo not given)	13.5 µM (active)	inactive	inactive	inactive	inactive	inactive	–	–	–	–	–	–	–	–	–	–	–	–	–	–
OC(CN1CCC(Cc2ccc(F)cc2)CC1)c1ccc(Cl)cc1 (stereo not given)	–	–	inactive	inactive	–	–	inactive	2.51 µM (active)	inactive	3.16 µM (active)	3.55 µM (active)	–	–	–	–	–	–	–	–	–
Cc1oncc1C(=O)Nc1ccc(C(F)(F)F)cc1	inactive	inactive	inactive	inactive	inactive	inactive	inactive	inactive	inactive	–	inactive	inactive	inactive	inactive	inactive	inactive	inactive	inactive	–	–
O=C1CCc2cc(OCCCCc3nnnn3C3CCCCC3)ccc2N1	inactive	–	–	inactive	inactive	inactive	inactive	inactive	–	inactive	inactive	–	3.16 µM (active)	–	–	inactive	inactive	inactive	inactive	–
CNC[C@H](O)c1cccc(O)c1	inactive	inactive	inactive	inactive	inactive	inactive	inactive	inactive	inactive	inactive	inactive	inactive	inactive	inactive	inactive	inactive	inactive	inactive	–	inactive
Cc1c(C)c2c(c(C)c1O)CCC(C)(COc1ccc(CC3SC(=O)NC3=O)cc1)O2 (stereo not given)	–	inactive	inactive	inactive	–	–	–	–	inactive	inactive	inactive	–	inactive	–	inactive	inactive	inactive	inactive	–	–
Cn1cnc([N+](=O)[O-])c1Sc1ncnc2nc[nH]c12	inactive	–	inactive	inactive	inactive	inactive	inactive	inactive	–	inactive	inactive	–	–	6.31 µM (active)	inactive	inactive	inactive	inactive	inactive	–
CN1CCN(CCCN2c3ccccc3Sc3ccc(C(F)(F)F)cc32)CC1	15.1 µM (active)	8.91 µM (active)	–	–	15.1 µM (active)	–	–	12.6 µM (active)	14.1 µM (active)	10 µM (active)	12.6 µM (active)	–	3.16 µM (active)	–	–	–	–	–	–	–
CCOC(=O)C1=C[C@@]2(CC)CCCN3CCc4c(n1c1ccccc41)[C@H]32	15.1 µM (active)	–	12 µM (active)	–	10.7 µM (active)	12 µM (active)	13.5 µM (active)	–	–	–	–	–	–	–	–	10.7 µM (active)	13.5 µM (active)	13.5 µM (active)	10.7 µM (active)	–
CC(c1cc2ccccc2s1)N(O)C(N)=O (stereo not given)	inactive	inactive	inactive	inactive	inactive	inactive	inactive	inactive	inactive	inactive	inactive	inactive	inactive	inactive	inactive	inactive	inactive	inactive	–	inactive
Nc1ccc(S(=O)(=O)Nc2ccnn2-c2ccccc2)cc1	inactive	inactive	inactive	inactive	inactive	inactive	inactive	inactive	inactive	inactive	inactive	inactive	inactive	inactive	inactive	inactive	inactive	inactive	–	inactive
O=c1n(CCCN2CCN(c3cccc(Cl)c3)CC2)nc2ccccn12	inactive	inactive	–	inactive	inactive	inactive	inactive	inactive	inactive	inactive	inactive	inactive	inactive	inactive	inactive	inactive	inactive	inactive	–	inactive
CCOC(=O)C1=C[C@]2(CC)CCCN3CCc4c(n1c1ccccc41)[C@@H]32	16.9 µM (active)	–	inactive	–	13.5 µM (active)	13.5 µM (active)	–	–	–	–	–	11.2 µM (active)	–	–	–	–	–	–	–	10 µM (active)
Clc1ccc(Nc2nnc(Cc3ccncc3)c3ccccc23)cc1	inactive	inactive	inactive	inactive	inactive	inactive	inactive	–	inactive	–	–	–	inactive	–	inactive	inactive	inactive	inactive	inactive	inactive
NC(N)=NC(=O)c1nc(Cl)c(N)nc1N	19 µM (active)	–	inactive	inactive	–	inactive	inactive	8.91 µM (active)	inactive	–	–	–	–	–	–	–	–	–	–	11.2 µM (active)
CCCc1nc2c(C)cc(-c3nc4ccccc4n3C)cc2n1Cc1ccc(-c2ccccc2C(=O)O)cc1	inactive	inactive	inactive	inactive	–	–	–	4.47 µM (active)	–	6.31 µM (active)	11.2 µM (active)	–	–	–	inactive	–	–	inactive	–	–
CCc1ccc(CCOc2ccc(CC3SC(=O)NC3=O)cc2)nc1 (stereo not given)	inactive	inactive	inactive	inactive	inactive	inactive	inactive	inactive	inactive	inactive	inactive	inactive	inactive	–	inactive	inactive	inactive	inactive	inactive	inactive
C#Cc1cccc(Nc2ncnc3cc(OCCOC)c(OCCOC)cc23)c1	–	–	inactive	inactive	–	–	–	12.6 µM (active)	–	–	–	–	–	–	–	–	–	inactive	–	inactive
C1COC(NC(C2CC2)C2CC2)=N1	inactive	–	inactive	inactive	inactive	inactive	inactive	–	–	–	inactive	–	–	11.2 µM (active)	–	inactive	–	inactive	–	–
N[C@@H]1CONC1=O	inactive	inactive	inactive	inactive	inactive	–	inactive	inactive	inactive	inactive	inactive	inactive	inactive	–	inactive	inactive	inactive	inactive	inactive	inactive
CCOC(=O)N1CCC(=C2c3ccc(Cl)cc3CCc3cccnc32)CC1	–	3.55 µM (active)	inactive	–	–	13.5 µM (active)	–	8.91 µM (active)	2 µM (active)	12.6 µM (active)	–	3.98 µM (active)	inactive	–	–	–	–	–	–	10 µM (active)
